From PubChem BioAssay AID1631 (National Center for Advancing Translational Sciences (NCATS), 2009)
Out of some 260,000 compounds screened, about 890 (0.34%) were called active. Roughly 1% stayed inconclusive and do not appear here. Calls follow the shape of the dose curve; as a rule, active = well fitted activation curve with a large enough effect; inconclusive = small, poorly fitted or top-dose-only effect; inactive = no such curve, though single readings can be large or run the other way. What follows is part of a selection rich in actives, with near analogues and random picks from the rest.

target: Pyruvate kinase PKM (Homo sapiens) (UniProt P14618); experiment: qHTS Assay for Activators of Human Muscle isoform 2 Pyruvate Kinase; conditions: purified PKM2, Kinase-Glo ATP luminescence; Potency: activation; series mostly up to 57.5 µM; activation: at the top concentration; also: nearly all actives have a fitted effect of over 55% in size
Sequence (P14618 whole entry, looked up, canonical isoform): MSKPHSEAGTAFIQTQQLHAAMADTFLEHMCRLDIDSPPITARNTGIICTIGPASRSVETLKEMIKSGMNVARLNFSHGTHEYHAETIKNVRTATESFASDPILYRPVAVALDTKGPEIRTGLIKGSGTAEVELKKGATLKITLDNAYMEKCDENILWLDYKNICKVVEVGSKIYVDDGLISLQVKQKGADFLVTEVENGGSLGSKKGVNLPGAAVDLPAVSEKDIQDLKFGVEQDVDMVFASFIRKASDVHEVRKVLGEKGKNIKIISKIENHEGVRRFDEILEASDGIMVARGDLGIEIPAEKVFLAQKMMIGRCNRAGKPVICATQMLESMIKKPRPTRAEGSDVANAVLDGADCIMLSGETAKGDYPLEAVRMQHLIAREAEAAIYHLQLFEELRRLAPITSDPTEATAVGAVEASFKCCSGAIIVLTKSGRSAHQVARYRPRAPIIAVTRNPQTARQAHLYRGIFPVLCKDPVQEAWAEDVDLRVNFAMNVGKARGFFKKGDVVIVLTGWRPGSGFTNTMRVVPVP
Source text: NIH Chemical Genomics Center [NCGC] Matthew G. Vander Heiden, M.D., Ph.D. [Harvard Medical School, 77 Avenue Louis Pasteur, Boston, MA 02115] MLPCN Grant: 1 R03 MH085679-01 NCGC Assay Overview: Human pyruvate kinase muscle 2 (hPK-M2) enzyme was supplied as a highly purified (>95% pure) preparation from Harvard Medical School and assayed for its ability to generate ATP from ADP using phosphoenolpyruvate (PEP) as a substrate. ATP generation was detected in a coupled reaction by luciferase-mediated luminescence, an ATP-dependent process. […] The enzyme was assayed at an intermediate level of activity to screen for both inhibitors and activators.
NCGC Assay Protocol Summary: Three uL of substrate mix (at r.t.) in assay buffer (50 mM Imidazole pH7.2, 50 mM KCl, 7 mM MgCl2, 0.01% Tween 20, 0.05% BSA) was dispensed into white solid bottom 1,536 well microtiter plates so that the final concentrations of substrates in the assay were 0.1 mM ADP and 0.5 mM PEP. 23 nL of compound were delivered by a pin tool and 1 uL of enzyme mix in assay buffer (4 degree Celsius) was added. Plates were incubated at room temperature for 1 hour. Two uL of detection mix (Kinase-Glo, Promega; at 4 degree Celsius protected from light) was added and luminescence read by a ViewLux (Perkin Elmer) at 5 second exposure/plate. Data were normalized to the uninhibited and AC100 inhibition (no enzyme). To monitor activation, the first column contained a titration of the activator, NCGC00031955-01 (16-point 1:2 dilutions in duplicate starting at 57 uM) and the first 16 rows of column 4 contained 57 uM of NCGC00031955-01.
% is scaled to controls: 0 for no effect and ±100 for the full control effect; potency is read from the fitted curve at half-maximal effect.

SMILES | activation | Potency
Cc1nc2ccccc2c(=O)n1-c1ccc(Cl)cc1Cl | -0.0497% [at 11.5 µM, 0% is enzyme alone, no compound] (inactive) | –
CCCCn1c(=O)c(C(=O)Nc2ccccc2Cl)c(O)c2ccccc21 | 0.939% (inactive) | –
O=c1c2ccccc2nc(-c2ccco2)n1-c1ccc(Br)cn1 | 6.38% (inactive) | –
O=c1c2ccccc2nc(/C=C/c2ccco2)n1-c1ccccc1O | – | 3.98 µM (active)
CN(C)C(=O)Oc1ccc(NC(=O)N2CCOCC2)cc1 | 1.13% (inactive) | –
